# Bioassay records as filed in PubChem.
# Shiga inhibitor – A qHTS for Small Molecule Inhibitors of Shiga Toxin. Vero cells, Shiga toxin protein synthesis inhibition reporter. inhibition, % at 38.7 µM. AID 2315, 2010. actives 9.2% (n = 290,000); in the data active = inhibition mostly above about 28%, no sharp cut-off; inactive = mostly below about 43%; note: 0% is about no effect
# Pf growth 48h – Primary qHTS for delayed death inhibitors of the malarial parasite plastid, 48 hour incubation | P. falciparum luciferase growth in erythrocytes, 48 h | actives 5.9% (n = 310,000) | AID 504832, 2011 | Potency, µM (highest dose often 28.7 µM), for inactives: at the highest dose activity change, negative = inhibition, actives largely listed as inhibitors; note: potency is the fitted concentration of half-maximal effect; % is set by controls: 0 for no effect and ±100 for the full control effect
#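 Firefly luciferase activity from engineered P. falciparum reports growth; inhibitors lower the luminescent signal. Cultures contained 2% hematocrit erythrocytes at 0.1% final parasitemia.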
# MARV entry inh – qHTS for inhibitors of binding or entry into cells for Marburg Virus. Marburg virus pseudotyped entry inhibition, cell reporter. Potency, µM (highest dose often 37.8 µM), for the others: at the highest dose activity change, negative = inhibition, actives largely listed as inhibitors. actives 1.8% (n = 300,000); calls by dose curve; tested in HEK293 cells; note: potency is the fitted concentration of half-maximal effect; % is set by controls: 0 for no effect and ±100 for the full control effect
# Pf growth 96h – Primary qHTS for delayed death inhibitors of the malarial parasite plastid, 96 hour incubation | Potency, µM (doses to about 28.7 µM), without a hit: top-dose activity change, negative = inhibition, actives largely listed as inhibitors | actives 6.9% (n = 320,000) | P. falciparum luciferase reporter growth, 96 h; note: potency is the fitted concentration of half-maximal effect; % is set by controls: 0 for no effect and ±100 for the full control effect
#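 Two parasite generations (96 h, 37 C, 5% CO2) of compound exposure in infected erythrocytes (0.05% parasitemia, 2% hematocrit). Luciferase-reporter P. falciparum; decreased luminescence indicates inhibited growth, aimed at apicoplast-acting delayed death.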
# LASV entry inh – qHTS for Inhibitors of binding or entry into cells for Lassa Virus. Potency, µM (doses to about 37.9 µM), for inactives: at the top dose activity change, negative = inhibition, most hits filed as inhibitors. actives 1.2% (n = 300,000). AID 540256, 2011. Lassa virus pseudotype entry inhibition, cell reporter; calls by dose curve; tested in HEK293 cells; note: potency is the fitted concentration of half-maximal effect; % is set by controls: 0 for no effect and ±100 for the full control effect; nearly all actives have a fitted effect of over 50% in size
# CHX counter – Cycloheximide Counterscreen for Small Molecule Inhibitors of Shiga Toxin; cell reporter, cycloheximide protein synthesis inhibition counterscreen; actives 12% (n = 300,000); max response, %; in the data active = max response mostly above about 13%, no sharp cut-off; inactive = mostly below about 14%; note: read at 38.3 µM for the half of the compounds with a filed dose; 0% is about no effect
# * hit, by the source's call; ? = inconclusive; . = no result shown; ! = a repeat was not active; [ ] = remark or other dose. An excerpt weighted towards active compounds, which were near 19% of everything screened. Unless noted, calls come from the whole dose curve; as a rule, active = well fitted inhibition curve with a large enough effect; inconclusive = small, poorly fitted or top-dose-only effect, or another doubt; inactive = no such curve, though single readings can be large or run the other way.
SMILES,Shiga inhibitor,Pf growth 48h,MARV entry inh,Pf growth 96h,LASV entry inh,CHX counter
COc1ccc(/C=N/NC(=O)c2[nH]c3ccc(Cl)cc3c2-c2ccccc2)c(C(=O)O)c1OC,-4.3,.,-29.4%,4.5%,1.7%,-5.9
Cc1ccc(Nc2ncnc3nc[nH]c23)cc1Cl,63.5*,.,.,-11.2%,.,50.0*
CC(C)(C)c1ccc(O)c(N)c1,-3.0,?,1.8%,13.1µM*,.,-4.4
COc1ccc(C(=O)Nc2cc(C(C)C)c(O)c(S(=O)(=O)c3ccc(Cl)cc3)c2C)cc1,.,.,?,.,7.5%[46.1 µM],.
Nc1c(Br)cc(Br)c2cccnc12,-8.2,.,.,.,.,-6.6
Cc1ccccc1-n1nc(C(=O)c2cccs2)cc(-c2nc3ccccc3[nH]2)c1=N,7.8,3.7µM*,?,?,-6.7%,-1.8
CCOc1ccc2nc(SCC(=O)NCc3ccccc3)[nH]c2c1,.,?,-5.5%,?,-22.4%,-2.9
CC(=O)c1cccc(OC(=O)c2ccccc2)c1,.,.,3.3%,.,1.6%,.
Cc1cc2c(cc1S(=O)(=O)N(CCN(C)C)Cc1ccco1)OCC(=O)N2,.,.,.,.,-10.3%[46.1 µM],.
O=C(Oc1c(Cl)cc(Cl)c2ccccc12)N1CCCCC1,34.5,.,?,11.7µM*,?,13.8
CC(=O)NC12CC3CC(C1)CC(C(=O)OCC(=O)Nc1c(F)cccc1F)(C3)C2,.,?,18.2%,6.57µM*,-3.5%,.
COc1ccc(C(=O)c2sc(Nc3ccccc3)nc2N)cc1,27.6,?,.,?,?,40.8*
COc1ccc(C(C#N)=C2C=CC(=NO)C=C2)cc1,-3.5,?,?,?,?,17.5*
Cc1ccccc1CSCC(=O)N/N=C/c1cccs1,-11.1,?,?,?,?,-0.9
CSc1ccccc1C(=O)Nc1ncc(C)s1,17.1,.,24.0%,15.6%,6.7%,4.9
N/C(=N\OC(=O)CCC1CCCC1)c1ccccc1,58.8,39.3%,?,-34.7%[1.15 µM],20.6%,20.0*
Cc1cc(Nc2ccccc2)nn1C(=O)c1ccccc1,7.9,.,8.1%,9.28µM*,3.4%,1.1
O=S(=O)(O)c1ccc(N2N=C(c3ccccc3)CC2c2ccccc2)cc1 (configuration not stated),-16.4,5.9%,-8.6%,?,12.8%,8.0
CCOC(=O)c1cnc(SCc2ccc(C(C)(C)C)cc2)nc1N,-12.2,?,-2.6%,?,4.11µM*,-0.8
COc1c(C)oc2cc(O)ccc2c1=O,-7.8,9.1%,-25.1%,-14.2%,9.2%,-7.0
Cc1ccc(C(O)(C(=O)NNc2ccc3ccccc3n2)c2ccc(C)cc2)cc1,-3.4,?,?,?,?,13.0*!
C/C(=N\N1CCCCCC1)c1c(O)n(-c2ccc(Cl)cc2)c(=O)[nH]c1=O,13.2,?,5.2%[46.1 µM],3.2%,?,-0.4
Cc1ccc(-c2nnc(-c3ccccc3)c(-c3ccccc3)n2)cc1,-8.7,9.9%,-0.4%,?,-20.3%,1.2
CC(=O)Nc1ccc(NC(=S)NC(=O)C2CCCC2)cc1,-13.0,-28.5%,0.7%[46.1 µM],0.0%,-1.9%[46.1 µM],13.9
Cc1cc(Nc2ccccc2)nn1C(=O)c1ccc(Br)cc1,-6.6,14.6%,0.9%,.,2.8%,2.0
CCc1ccc(C2=NN(c3ccc(S(N)(=O)=O)cc3)C(c3ccc(F)cc3)C2)cc1 (configuration not stated),-2.7,?,?,?,7.94µM*,-5.4
O=C(Nc1ccccc1)C1=C[C@@H](c2ccc(C(F)(F)F)cc2)C[C@@H](OCc2ccc(CO)cc2)O1,17.3,?,.,?,.,8.6
Cc1ccnc(NC(=O)c2ccc(Cl)cc2Cl)n1,15.5,51.8%,.,84.6%,.,9.9
CCCN(CCc1cccs1)[C@H]1CCc2c(O)cccc2C1,.,6.75µM*,.,1.51µM*,.,.
COc1ccc(OC)c(-c2cc(C(=O)Nc3cc(C)n(Cc4ccc(Cl)cc4)n3)no2)c1,-3.1,2.08µM*,?,0.0%,3.5%,-2.8
